Reference: PubChem BioAssay (EPA / NIEHS)
Inconclusive results are not listed. Calls of active or inactive are those of the source. How the source made its calls, unless noted: active means hit-call score of the fitted dose curve at least 0.9, where 1 is the maximum; inconclusive means response in the unintended direction; inactive means score below 0.9.

How the values were obtained:
[1] = read-out: UDP glucuronosyltransferase (UGT1A6), UGT1A6 (gene 54578); assay: LTEA_HepaRG_UGT1A6: Life Technologies and Expression Analysis (LTEA) Assay for UDP glucuronosyltransferase (UGT1A6) using HepaRG (AID 2283539; active means hit-call score of the fitted dose curve at least 0.9, where 1 is the maximum; inactive means score below 0.9); conditions: mRNA level, 48 h; actives raise or lower the signal
Summary of the method: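 Endpoint is UGT1A6 transcript induction or loss in a human liver cell line, quantified by TaqMan qRT-PCR 48 h after dosing. Concentrations ran from 100 uM downward in half-log steps in 0.5% DMSO; activity was fitted in both directions versus vehicle.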

[2] = read-out: X-box binding protein 1 (XBP1), XBP1 (gene 7494); assay: LTEA_HepaRG_XBP1: Life Technologies and Expression Analysis (LTEA) Assay for X-box binding protein 1 (XBP1) using HepaRG (AID 2283540; active means hit-call score of the fitted dose curve at least 0.9, where 1 is the maximum; inactive means score below 0.9); conditions: mRNA level, 48 h; actives raise or lower the signal
Summary of the method: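 Human HepaRG monolayers receive test chemical for 48 h across an eight-point half-log series starting at 100 uM. XBP1 mRNA gain or loss is scored against DMSO by qRT-PCR.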

[3] = LTEA_HepaRG_LDH_cytotoxicity: Cytotoxicity Assessment in the Life Technologies and Expression Analysis (LTEA) Assay (AID 2283563);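 on AC50: LDH activity released into spent culture medium as a marker of cell death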
Summary of the method: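 Human HepaRG hepatic cells are treated with test chemicals for 48 h at up to 100 uM in 0.5% DMSO. Cytotoxicity is scored from medium LDH against the vehicle control.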

[4] = target: Cellular tumor antigen p53 (Homo sapiens) (UniProt P04637); assay: TOX21_p53_BLA_p2_ratio: Tox21 HCT-116 p53 Agonism Beta-lactamase Assay, Ratio, Phase 2 (AID 2283592)
Summary of the method: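 An inducible beta-lactamase reporter in HCT116 cells signals p53 pathway activation. After 16 h chemical exposure at 37C, cells load CCF4-AM substrate for 2 h at room temperature; activity is the cleaved/uncleaved emission ratio relative to DMSO.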

[5] = TOX21_p53_BLA_p5_viability: Viability Assessment in the Tox21 HCT-116 p53 Agonism Beta-lactamase Assay, Phase 5 (AID 2283600)
Summary of the method: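 Counter-readout for cytotoxicity: ATP-dependent luminescence from CellTiter-Glo, read in the beta-lactamase wells after 30 min at RT, following a 16 h compound exposure at 37C.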

[6] = Tanguay_ZF_120hpf_MORT_legacy: (Legacy) Oregon State University Tanguay Lab 120 Hour Post-fertilization zebrafish Assay for Mortality (AID 2283633)
Summary of the method: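 Mortality endpoint from a multiplexed whole-embryo zebrafish screen. Dechorionated wild-type embryos received compound at 6 hpf and remained under static exposure at 28C until 120 hpf, with death noted as a present/absent call.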

[7] = Tanguay_ZF_120hpf_YSE_legacy: (Legacy) Oregon State University Tanguay Lab 120 Hour Post-fertilization zebrafish Assay for Yolk Sac Edema (AID 2283634)
Summary of the method: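 Readout: presence or absence of yolk sac edema at 120 hpf, fitted upward against DMSO controls. Exposure ran statically from 6 hpf in dechorionated embryos kept at 28C.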

[8] = Tanguay_ZF_120hpf_AXIS_legacy: (Legacy) Oregon State University Tanguay Lab 120 Hour Post-fertilization zebrafish Assay for Body Axis Malformation (AID 2283635)
Summary of the method: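 Static 6–120 hpf chemical exposure of dechorionated wild-type 5D zebrafish, one per well at 28C; morphology endpoint scored binary at 120 hpf relative to DMSO control.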

[9] = Tanguay_ZF_120hpf_EYE_legacy: (Legacy) Oregon State University Tanguay Lab 120 Hour Post-fertilization zebrafish Assay for Eye Malformation (AID 2283636)
Summary of the method: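 Read-out is binary presence or absence of eye malformation, scored by brightfield microscopy at 120 hpf. Single larvae were exposed from 6 hpf in embryo medium containing 0.64% DMSO, with DMSO as baseline.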

[10] = Tanguay_ZF_120hpf_SNOU_legacy: (Legacy) Oregon State University Tanguay Lab 120 Hour Post-fertilization zebrafish Assay for Snout Malformation (AID 2283637)
Summary of the method: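 Snout malformation read as a yes/no call on brightfield images of 120 hpf larvae (Tropical 5D strain). Static exposure began at 6 hpf on dechorionated embryos in 0.64% DMSO, with gain of signal analysed versus DMSO controls.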

[11] = Tanguay_ZF_120hpf_OTIC_legacy: (Legacy) Oregon State University Tanguay Lab 120 Hour Post-fertilization zebrafish Assay for Otic Vesicle Malformation (AID 2283639)
Summary of the method: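 Tropical 5D wild-type zebrafish embryos statically exposed in 0.64% DMSO at 28C until 120 hpf; 5uM trimethyltin chloride as positive control. Otic vesicle malformation scored present/absent by brightfield; dead embryos not scored; gain fitted versus DMSO.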

[12] = Tanguay_ZF_120hpf_PE_legacy: (Legacy) Oregon State University Tanguay Lab 120 Hour Post-fertilization zebrafish Assay for Pericardial Edema (AID 2283640)
Summary of the method: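 Read-out is the presence or absence of pericardial edema at 120 hpf under brightfield, with gain of signal fitted against DMSO controls. Larvae (5D wild-type) were statically exposed at 28C with 0.64% final DMSO.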

[13] = Tanguay_ZF_120hpf_BRAI_legacy: (Legacy) Oregon State University Tanguay Lab 120 Hour Post-fertilization zebrafish Assay for Brain Malformation (AID 2283641)
Summary of the method: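 Brain malformation in Tropical 5D zebrafish was recorded as a binary endpoint after static compound exposure from early development to 120 hpf at 28C. Activity was analysed against DMSO as negative control.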

[14] = ATG_XTT_Cytotoxicity: Cytotoxicity Assessment in the Attagene TRANS-FACTORIAL HepG2 Assay (AID 2283584);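 on AC50: XTT signal for cell number as viability in transfected HepG2 cells; cells exposed to compound for 24 h before reading; active means loss of viability signal versus DMSO baseline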
Summary of the method: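 Transfect HepG2 with GAL4-UAS reporter units, dose compound, incubate 24 h, then measure viable cell number by XTT. Fit concentration response against DMSO baseline.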

[15] = TOX21_p53_BLA_p2_viability: Viability Assessment in the Tox21 HCT-116 p53 Agonism Beta-lactamase Assay, Phase 2 (AID 2283591);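 further: actives lower the ATP signal meaning cytotoxicity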
Summary of the method: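 Cytotoxicity readout: CellTiter-Glo ATP luminescence, 30 min at room temperature, after the beta-lactamase read. Cells were HCT116 exposed 16 h at 37C to compounds pin-transferred at 217-fold dilution from DMSO stocks.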

[16] = target: Cellular tumor antigen p53 (Homo sapiens) (UniProt P04637); assay: TOX21_p53_BLA_p3_ratio: Tox21 HCT-116 p53 Agonism Beta-lactamase Assay, Ratio, Phase 3 (AID 2283596)
Summary of the method: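 HCT116 p53-bla cells (4000/well) given compound in DMSO (217-fold dilution) after 5 h, incubated 16 h at 37C. CCF4-AM substrate 2 h at room temperature; 460/530 nm emission ratio, gain fitted against DMSO.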

[17] = TOX21_p53_BLA_p4_viability: Viability Assessment in the Tox21 HCT-116 p53 Agonism Beta-lactamase Assay, Phase 4 (AID 2283597);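 further: hits lower the luminescence signal meaning cytotoxicity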
Summary of the method: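 Compound exposure of HCT116 cells lasts 16 h at 37C, 5% CO2, with DMSO stocks diluted 217-fold. Cellular ATP is then quantified by CellTiter-Glo luminescence after 30 min at room temperature.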

[18] = target: Cellular tumor antigen p53 (Homo sapiens) (UniProt P04637); assay: TOX21_p53_BLA_p5_ratio: Tox21 HCT-116 p53 Agonism Beta-lactamase Assay, Ratio, Phase 5 (AID 2283599)
Summary of the method: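 Beta-lactamase reporter ratio (blue 460 nm over green 530 nm, 405 nm excitation) after 2 h CCF4-AM loading, in HCT-116 cells exposed 16 h at 37 C to compounds pinned at 217-fold dilution. Increases relative to DMSO baseline scored.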

[19] = target: Cellular tumor antigen p53 (Homo sapiens) (UniProt P04637); assay: TOX21_p53_BLA_p4_ratio: Tox21 HCT-116 p53 Agonism Beta-lactamase Assay, Ratio, Phase 4 (AID 2283601)
Summary of the method: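 Signal is the blue/green (460nm/530nm) ratio of cleaved versus uncleaved CCF4-AM substrate, read after 2 h substrate loading. Cells were HCT116 carrying the p53-responsive beta-lactamase reporter, dosed 16 h at 37C, 5% CO2; CellTiter-Glo measured in parallel.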

[20] = Tanguay_ZF_120hpf_JAW_legacy: (Legacy) Oregon State University Tanguay Lab 120 Hour Post-fertilization zebrafish Assay for Jaw Malformation (AID 2283638)
Summary of the method: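 Static waterborne exposure of dechorionated wild-type (Tropical 5D) zebrafish from 6 to 120 hpf at 28C, 0.64% DMSO vehicle; 5uM trimethyltin chloride served as positive control. Jaw morphology recorded as binary at 120 hpf.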

Measured: AC50

Chain of Cellular tumor antigen p53 (Homo sapiens) (P04637 whole entry, looked up): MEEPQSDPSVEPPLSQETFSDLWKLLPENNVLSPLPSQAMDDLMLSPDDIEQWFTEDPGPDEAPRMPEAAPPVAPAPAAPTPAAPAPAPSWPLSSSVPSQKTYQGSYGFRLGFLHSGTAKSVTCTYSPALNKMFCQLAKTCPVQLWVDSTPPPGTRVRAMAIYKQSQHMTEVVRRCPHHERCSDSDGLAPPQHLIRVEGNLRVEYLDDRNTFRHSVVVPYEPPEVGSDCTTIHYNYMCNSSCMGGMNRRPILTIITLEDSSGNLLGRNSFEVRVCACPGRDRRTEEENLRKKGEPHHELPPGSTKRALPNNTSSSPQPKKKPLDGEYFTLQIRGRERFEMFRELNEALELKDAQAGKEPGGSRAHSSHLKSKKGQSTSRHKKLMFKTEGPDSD

CCCc1ccccc1
inactive: [1] | [2] | [3] | [4] | [5] | [6] | [7] | [8] | [9] | [10] | [11] | [12] | [13]

O=S1(=O)CCCO1
inactive: [1] | [3] | [14] | [15] | [4] | [16] | [17] | [18] | [5] | [19] | [6] | [8] | [9] | [10] | [20] | [11] | [13]

O=C1CN(N=Cc2ccc([N+](=O)[O-])o2)C(=O)N1
inactive: [1] | [3] | [14] | [15] | [4] | [16] | [17] | [18] | [5] | [19] | [6] | [9] | [10] | [11] | [13]

CCCCCCCCCCCCCCCCOS(=O)(=O)O
inactive: [1] | [2] | [3] | [15] | [4] | [16] | [18] | [5] | [19] | [6] | [7] | [8] | [9] | [10] | [20] | [11] | [13]
active: [14] 79 µM | [17] 36.5 µM

CC(C)CC(C)O (stereo not drawn)
inactive: [1] | [2] | [3] | [14] | [6] | [7] | [8] | [9] | [10] | [20] | [11] | [12] | [13]

CCCCN1C(=O)[C@@H]([C@H](O)C2CCCCC2)NC(=O)C12CCN(Cc1ccc(Oc3ccc(C(=O)O)cc3)cc1)CC2
inactive: [15] | [17] | [6] | [7] | [8] | [10] | [11] | [13]
active: [1] 10 µM | [2] 3.25 µM | [3] 37.5 µM | [4] 38.1 µM | [16] 48.8 µM | [18] 63.7 µM | [19] 57.9 µM

Cn1cc[nH]c1=S
inactive: [1] | [2] | [3] | [14] | [6] | [9] | [10] | [11] | [13]

OC(Cn1cncn1)(Cn1cncn1)c1ccc(F)cc1F
inactive: [1] | [2] | [3] | [14] | [15] | [4] | [16] | [17] | [18] | [5] | [19] | [6] | [7] | [8] | [10] | [20] | [11]
